Experimental data published in PubChem BioAssay (Tox21).
“And” between values parts separate entries of the source, which are not always exact repeats. Identical values can stand only once. Results filed as inconclusive are left out. Entries that show only a call come without a potency. More than one record can exist for a structure, and the calls need not agree. The source made the active and inactive calls. Unless noted, calls follow the shape of the dose curve; as a rule, active = well fitted curve in the direction sought with a large enough effect in the repeat runs; inconclusive = weak or mixed curves; inactive = no such curve, though single readings can be large; an effect the other way counts as inactive or inconclusive.

What was measured:
[1] = qHTS assay to identify small molecule antagonists of the estrogen related receptor (ERR) signaling pathway from Tox21 library - cell viability counter screen (AID 1224834); also: nearly all actives have a fitted effect of over 30% in size; also: potency is read from the fitted curve at half-maximal effect
In short: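 After 17.5 h of compound exposure at 37 C, ERR cells are incubated with CellTiter-Fluor for 30 min and fluorescence intensity serves as the viability measure.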

[2] = biological target: Luciferin 4-monooxygenase (Photinus pyralis) (UniProt P08659); experiment: qHTS assay to identify small molecule inhibitors of firefly luciferase (AID 1224835); also: nearly all actives have a fitted effect of over 25% in size; also: potency is read from the fitted curve at half-maximal effect
Chain of Luciferin 4-monooxygenase (Photinus pyralis) (P08659 whole entry, looked up): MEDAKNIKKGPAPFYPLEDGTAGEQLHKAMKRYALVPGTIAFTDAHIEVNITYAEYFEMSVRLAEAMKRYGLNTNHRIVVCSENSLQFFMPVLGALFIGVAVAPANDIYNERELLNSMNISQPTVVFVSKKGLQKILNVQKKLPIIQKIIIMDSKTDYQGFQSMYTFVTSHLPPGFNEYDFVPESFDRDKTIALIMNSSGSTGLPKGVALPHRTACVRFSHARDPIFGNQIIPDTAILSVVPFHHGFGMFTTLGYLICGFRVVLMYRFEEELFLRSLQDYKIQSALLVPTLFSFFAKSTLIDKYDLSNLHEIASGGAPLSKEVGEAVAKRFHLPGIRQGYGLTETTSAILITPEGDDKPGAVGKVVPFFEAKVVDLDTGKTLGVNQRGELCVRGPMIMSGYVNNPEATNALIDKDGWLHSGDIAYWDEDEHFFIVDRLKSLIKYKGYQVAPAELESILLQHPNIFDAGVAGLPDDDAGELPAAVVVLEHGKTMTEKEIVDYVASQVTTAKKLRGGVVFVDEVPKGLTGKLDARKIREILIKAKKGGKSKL
In short: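 Quantitative HTS format; KM concentrations of both substrates. Purified P. pyralis FLuc activity quantified from luminescence images.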

[3] = qHTS assay to identify small molecule agonists of the constitutive androstane receptor (CAR) signaling pathway - cell viability counter screen (AID 1224836); also: nearly all actives have a fitted effect of over 45% in size; also: potency is read from the fitted curve at half-maximal effect
In short: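 HepG2 cells stably carrying hCAR and a CYP2B6-2.2kb reporter were plated 4 h, then given compounds at 15 concentrations plus PK11195 (final 0.75 uM). After 23 h at 37 C, viability was read by CellTiter-Fluor fluorescence.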

[4] = qHTS assay to identify small molecule antagonists of the constitutive androstane receptor (CAR) signaling pathway - cell viability counter screen (AID 1224837); also: nearly all actives have a fitted effect of over 45% in size; also: potency is read from the fitted curve at half-maximal effect
In short: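 Counter screen run in HepG2-CYP2B6-hCAR cells: 4 hr settle, compound titration (15 concentrations) with 50 nM CITCO, 23 hr at 37 C/5% CO2, CellTiter-Fluor fluorescence.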

[5] = biological target: Nuclear receptor subfamily 1 group I member 3 (Homo sapiens) (UniProt Q14994); experiment: qHTS assay to identify small molecule antagonists of the constitutive androstane receptor (CAR) signaling pathway (AID 1224838); also: nearly all actives have a fitted effect of over 40% in size; also: potency is read from the fitted curve at half-maximal effect
Chain of Nuclear receptor subfamily 1 group I member 3 (Homo sapiens) (Q14994 whole entry, looked up): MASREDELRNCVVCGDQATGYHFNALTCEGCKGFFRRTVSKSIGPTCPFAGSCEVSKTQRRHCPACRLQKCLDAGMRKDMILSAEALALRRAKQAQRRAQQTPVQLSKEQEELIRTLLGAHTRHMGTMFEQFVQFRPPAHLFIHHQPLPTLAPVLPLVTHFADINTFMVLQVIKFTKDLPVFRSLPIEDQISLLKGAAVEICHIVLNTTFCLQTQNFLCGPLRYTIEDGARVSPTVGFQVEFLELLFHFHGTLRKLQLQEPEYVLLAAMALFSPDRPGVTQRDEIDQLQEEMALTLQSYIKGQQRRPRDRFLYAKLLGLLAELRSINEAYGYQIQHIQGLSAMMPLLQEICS
In short: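 Cell line: HepG2 double-stable for hCAR and CYP2B6-2.2kb reporter. Agonist: CITCO, 50 nM final. Compounds: 15 concentrations, 24 h, 37 C. Detection: ONE-Glo luminescence.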

[6] = qHTS assay to identify small molecule antagonists of the estrogen related receptor signaling pathway with the pleiotropic PPARgamma coactivator (PGC) from Tox21 10K library (AID 1224841; call rule not given here; also: actives are mostly falling curves and most rising ones were filed inactive; nearly all actives have a fitted effect of over 50% in size; also: potency is read from the fitted curve at half-maximal effect)
In short: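 qHTS antagonist format: PGC/ERR cells, 2k/well, compound in DMSO by pin transfer after 6 h attachment, 18 h treatment at 37 C, One-Glo luminescence read at 30 min.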

[7] = qHTS assay to identify small molecule agonists of the estrogen related receptor signaling pathway with the pleiotropic PPARgamma coactivator (PGC) from Tox21 10K library (AID 1224842); also: nearly all actives have a fitted effect of over 15% in size
In short: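 PGC/ERR reporter cells (NTP line) were seeded 2,000 per well, rested 6 h at 37 C/5% CO2, then pin-dosed with compounds in DMSO for 18 h at 37 C; luciferase read by One-Glo luminescence after 30 min at room temperature.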

[8] = qHTS assay to identify small molecule antagonists of the estrogen related receptor signaling pathway with the pleiotropic PPARgamma coactivator (PGC) from Tox21 10K library - cell viability counter screen (AID 1224840; active = well fitted cell-killing curve with a large enough effect in the repeat runs, not every such curve was filed as active; also: nearly all actives have a fitted effect of over 40% in size; also: potency is read from the fitted curve at half-maximal effect)
In short: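 Following seeding of 2,000 PGC/ERR cells/well and 6 hours' incubation, test compounds were delivered in DMSO. The plates then sat 17.5 hours at 37 C before a fluorogenic live-cell protease reagent (CellTiter-Fluor) was read after 30 min.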

[9] = biological target: Thyrotropin receptor (Homo sapiens) (UniProt P16473); experiment: qHTS assay to identify small molecule agonists of the thyroid stimulating hormone receptor (TSHR) signaling pathway (AID 1224843; calls by dose curve; also: nearly all actives have a fitted effect of over 45% in size; also: potency is read from the fitted curve at half-maximal effect)
Chain of Thyrotropin receptor (Homo sapiens) (P16473 whole entry, looked up): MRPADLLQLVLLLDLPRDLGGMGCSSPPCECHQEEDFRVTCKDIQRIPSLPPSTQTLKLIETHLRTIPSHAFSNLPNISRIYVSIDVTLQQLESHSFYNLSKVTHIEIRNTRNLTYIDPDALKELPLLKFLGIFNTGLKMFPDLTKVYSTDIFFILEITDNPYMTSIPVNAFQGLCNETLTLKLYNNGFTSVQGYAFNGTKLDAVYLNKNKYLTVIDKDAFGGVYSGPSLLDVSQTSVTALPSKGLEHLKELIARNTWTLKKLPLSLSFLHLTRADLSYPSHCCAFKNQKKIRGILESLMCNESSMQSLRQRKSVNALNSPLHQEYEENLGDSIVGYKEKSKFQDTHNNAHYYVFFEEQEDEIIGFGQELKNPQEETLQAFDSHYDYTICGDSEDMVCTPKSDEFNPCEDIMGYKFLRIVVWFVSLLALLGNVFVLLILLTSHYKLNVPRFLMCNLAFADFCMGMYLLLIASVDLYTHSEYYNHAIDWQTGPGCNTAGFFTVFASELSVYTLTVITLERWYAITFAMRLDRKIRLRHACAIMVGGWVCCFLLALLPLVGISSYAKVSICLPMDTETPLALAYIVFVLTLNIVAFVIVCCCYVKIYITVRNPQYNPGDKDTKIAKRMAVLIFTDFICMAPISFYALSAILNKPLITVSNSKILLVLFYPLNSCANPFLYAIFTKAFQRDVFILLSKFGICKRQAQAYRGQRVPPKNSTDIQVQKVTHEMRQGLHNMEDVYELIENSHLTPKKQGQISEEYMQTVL
In short: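 TSHR-expressing HEK293 cells (800 per well) were exposed to compounds for 30 min at room temperature. cAMP was then detected by HTRF competition with cAMP-d2 and anti-cAMP cryptate, read after 1 h at room temperature. Fifteen concentrations, triplicate.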

[10] = biological target: Nuclear receptor subfamily 1 group I member 3 (Homo sapiens) (UniProt Q14994); experiment: qHTS assay to identify small molecule agonists of the constitutive androstane receptor (CAR) signaling pathway (AID 1224839); also: nearly all actives have a fitted effect of over 15% in size; also: potency is read from the fitted curve at half-maximal effect
In short: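 HepG2 cells stably expressing hCAR and a CYP2B6-2.2kb luciferase reporter were treated with compounds at 15 concentrations plus 0.75 uM PK11195 (final) for 24 h at 37 C; luminescence was read after ONE-Glo addition.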

Row | SMILES | Potency [1] | Potency [2] | Potency [3] | Potency [4] | Potency [5] | Potency [6] | Potency [7] | Potency [8] | Potency [9] | Potency [10]
1 | CC(C)(C)c1ccc(O)c(C(C)(C)C)c1 | 48.4 µM (active) and 61.1 µM (active) | inactive | inactive | inactive | inactive | 54.3 µM (active) and inactive | inactive | – | – | –
2 | O=C(Oc1ccccc1)c1ccccc1O | inactive | 31.9 µM (active) and 22.4 µM (active) | inactive | inactive | inactive | – | – | inactive | inactive | –
3 | CC(C(O)c1ccc(O)cc1)N1CCC(Cc2ccccc2)CC1 (configuration not stated) | inactive | inactive | inactive | inactive | – | inactive | inactive | inactive | – | –
4 | BrC1CCC(Br)C(Br)CCC(Br)C(Br)CCC1Br (configuration not stated) | 48.4 µM (active) | inactive | inactive | inactive | 21.6 µM (active) and 25.9 µM (active) | 30.5 µM (active) | inactive | – | – | –
5 | CC[C@]1(O)C[C@@H]2CN(CCc3c([nH]c4ccccc34)[C@@](C(=O)OC)(c3cc4c(cc3OC)N(C)[C@H]3[C@@](O)(C(=O)OC)[C@H](OC(C)=O)[C@]5(CC)C=CCN6CC[C@]43[C@@H]65)C2)C1 | 0.841 µM (active) | inactive | 1.19 µM (active) and 2.98 µM (active) | 2.66 µM (active) and 4.22 µM (active) | – | – | – | inactive | inactive | –
6 | O=C(O)c1cccc(C(=O)O)c1 | inactive | inactive | inactive | inactive | – | – | – | inactive | inactive | –
7 | O=C1Nc2ccccc2C1(c1ccc(O)cc1)c1ccc(O)cc1 | 43.3 µM (active) | inactive | inactive | inactive | – | – | – | inactive | inactive | –
8 | NNCCc1ccccc1 | inactive | 25.3 µM (active) and inactive | inactive | inactive | inactive | – | – | inactive | inactive | –
9 | c1ccc2n[nH]nc2c1 | inactive | inactive | inactive | inactive | inactive | – | – | inactive | inactive | –
10 | c1ccc2c(c1)CCCC2C1=NCCN1 (configuration not stated) | inactive | inactive | inactive | inactive | – | – | – | inactive | inactive | –
11 | O=C(O)CP(=O)(O)O | inactive | inactive | inactive | inactive | inactive | – | – | inactive | inactive | –
12 | C=C(C)C1CC=C(C)C(OC(C)=O)C1 (configuration not stated) | inactive | inactive | inactive | inactive | – | inactive | inactive | inactive | inactive | –
13 | Cc1cccc2n[nH]nc12 | inactive | inactive | inactive | inactive | inactive | inactive | – | inactive | inactive | –
14 | CCOc1ccc2c(c1)C(C)=CC(C)(C)N2 | inactive | 56.1 µM (active) and 63.3 µM (active) | inactive | inactive | inactive | inactive | – | inactive | inactive | –
15 | Cc1c(O)cccc1C(=O)N[C@@H](CSc1ccccc1)[C@H](O)CN1C[C@H]2CCCC[C@H]2C[C@H]1C(=O)NC(C)(C)C | 8.41 µM (active) and 11.9 µM (active) | inactive | 26.6 µM (active) and 23.7 µM (active) | 26.6 µM (active) and 11.9 µM (active) | 59.5 µM (active) and 26.6 µM (active) | – | – | 9.43 µM (active) | inactive | –
16 | Cc1cc(C(C)(C)C)c(O)c(C(C)(C)C)c1 | inactive | inactive | inactive | inactive | inactive | – | – | inactive | inactive | –
17 | CCN(CC)C(=O)Nc1ccc(OCC(O)CNC(C)(C)C)c(C(C)=O)c1 (configuration not stated) | inactive | inactive | inactive | inactive | inactive | inactive | – | inactive | inactive | –
18 | COc1nc(C)nc(Cl)c1NC1=NCCN1 | inactive | inactive | inactive | inactive | – | – | – | inactive | inactive | –
19 | CCC(C)(C)C(=O)O[C@H]1C[C@@H](C)C=C2C=C[C@H](C)[C@H](CC[C@@H]3C[C@@H](O)CC(=O)O3)[C@H]21 | inactive | inactive | inactive | inactive | inactive | – | – | inactive | inactive | –
20 | CCCCC/C=C/CC1CC(=O)OC1=O (configuration not stated) | inactive | inactive | inactive | inactive | inactive | inactive | – | inactive | inactive | –
21 | COc1ccc(Cc2cnc(N)nc2N)cc1OC | inactive | inactive | inactive | inactive | inactive | inactive | – | inactive | inactive | –
22 | Oc1ccc(Cl)cc1Cc1cc(Cl)ccc1O | 44.1 µM (active) and 61.1 µM (active) and 29.8 µM (active) | inactive | inactive | inactive | – | – | – | 24.8 µM (active) | inactive | inactive

Row | SMILES | Potency [1] | Potency [2] | Potency [3] | Potency [4] | Potency [5] | Potency [6] | Potency [7] | Potency [8] | Potency [9] | Potency [10]
23 | Cc1ccnc2c1NC(=O)c1cccnc1N2C1CC1 | inactive | inactive | inactive | inactive | inactive | – | – | inactive | inactive | –
24 | CC(=O)CC(C)=O | inactive | inactive | inactive | inactive | – | inactive | inactive | inactive | inactive | –
25 | O=C(O)Cn1cnnn1 | inactive | inactive | inactive | inactive | inactive | inactive | – | inactive | inactive | –
26 | CC(=O)Nc1ccc(C(=O)CCl)cc1 | inactive | inactive | inactive | inactive | – | – | – | inactive | inactive | –
27 | Cc1scc2c1N(C(=O)CN1CCN(C)CC1)c1ccccc1NC2=O | inactive | inactive | inactive | inactive | – | – | – | inactive | inactive | inactive
28 | NCCO | inactive | inactive | inactive | inactive | – | – | – | inactive | inactive | –
29 | NCCCCCC(=O)O | inactive | inactive | inactive | inactive | – | – | – | inactive | inactive | –
30 | NC(N)=Nc1nc(CSCC/C(N)=N/S(N)(=O)=O)cs1 | inactive | inactive | inactive | inactive | – | inactive | – | inactive | – | –
31 | CC(N)=O | inactive | inactive | inactive | inactive | – | – | – | inactive | inactive | –
32 | COC(=O)[C@H]1[C@H]2C[C@@H]3c4[nH]c5cc(OC)ccc5c4CCN3C[C@H]2C[C@@H](OC(=O)c2cc(OC)c(OC)c(OC)c2)[C@@H]1OC | 22.3 µM (active) | inactive | inactive | inactive | – | 43.2 µM (active) and 15.8 µM (active) | – | inactive | inactive | –
33 | CC(C)(C)c1cc(C(C)(C)C)c(O)c(C(C)(C)C)c1 | inactive | inactive | inactive | inactive | – | – | – | inactive | inactive | –
34 | NC12CC3CC(CC(C3)C1)C2 | inactive | inactive | inactive | inactive | – | – | – | inactive | – | –
35 | C=C(C)C(=O)O | inactive | inactive | inactive | inactive | – | – | – | inactive | – | –
36 | CCC(=O)/C=C/C1C(C)=CCCC1(C)C (configuration not stated) | inactive | inactive | inactive | inactive | – | – | – | inactive | inactive | –
37 | O | inactive | – | inactive | inactive | – | – | – | inactive | inactive | –
38 | CCn1c2ccccc2c2cc(N)ccc21 | inactive | – | inactive | inactive | inactive | – | – | inactive | inactive | 10.8 µM (active) and 15.4 µM (active) and 30.6 µM (active)
39 | Cc1cc(Cc2cc(C)cc(C(C)(C)C)c2O)c(O)c(C(C)(C)C)c1 | 48.8 µM (active) and 43.3 µM (active) | inactive | 61.4 µM (active) | – | 19.4 µM (active) and 43.3 µM (active) | 48.8 µM (active) and 30.6 µM (active) | inactive | 48.8 µM (active) and 43.3 µM (active) | 43.5 µM (active) and inactive | –
40 | Nc1cc(S(=O)(=O)O)cc2cc(S(=O)(=O)O)cc(O)c12 | – | 31.7 µM (active) | inactive | inactive | – | – | – | – | – | –
41 | O=C(O)c1cn(-c2ccc(F)cc2)c2cc(N3CCNCC3)c(F)cc2c1=O | inactive | inactive | inactive | inactive | – | – | – | inactive | inactive | –
42 | CNCCC(Oc1ccc(C(F)(F)F)cc1)c1ccccc1 (configuration not stated) | 60.3 µM (active) | – | – | – | 29.8 µM (active) | – | – | 67.7 µM (active) and 29.8 µM (active) | inactive | –
43 | O=C1OC2(c3ccc(O)cc3Oc3cc(O)ccc32)c2ccccc21 | – | inactive | – | – | – | – | – | – | inactive | –
44 | COc1ccc(CCN2CCC(Nc3nc4ccccc4n3Cc3ccc(F)cc3)CC2)cc1 | 22.2 µM (active) and 26.6 µM (active) | – | 17.6 µM (active) and 29.8 µM (active) | 17.6 µM (active) and 29.8 µM (active) | 17.6 µM (active) and 26.6 µM (active) | – | inactive | 19.8 µM (active) and 29.8 µM (active) | inactive | inactive
